This is a sample that favours compounds with a hit; in the whole collection about 12% have one here.
ALDH1A1 block – blocks purified human ALDH1A1 activity; P00352; Purified ALDH1A1, NADH fluorescence, propionaldehyde substrate; Potency, µM (series often up to 75.3 µM), without a hit: top-dose activity, negative = inhibition, actives largely listed as inhibitors; hit rate 7.3% among 220,000; active = well fitted inhibition curve with a large enough effect, not every such curve was filed as active; inconclusive = small, poorly fitted or top-dose-only effect, or another doubt; inactive = no such curve, though single readings can be large or run the other way;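 also: plate controls were no enzyme wells and a reference inhibitor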
PLK1 PBD block – inhibitors of human PLK1 polo-box domain binding. Plk1 PBD binding of FITC phosphopeptide, fluorescence polarization. P53350. hit rate 2.8% among 360,000. Potency, µM, without a hit: max response, negative = inhibition, usual class: inhibitors; also: series mostly up to about 57 µM; nearly all actives have a fitted effect of over 65% in size
Sfp inh – blocks B. subtilis Sfp PPTase activity. Q9F4F7. Biochemical Sfp PPTase activity, qHTS. Potency, µM, inactives show largest response in the series, negative = inhibition, usual class: inhibitors. hit rate 3.5% among 310,000;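 also: the enzyme is Sfp with the accession as filed and its product quenches rhodamine fluorescence; 0% = enzyme reaction without inhibitor and -100% = no enzyme wells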
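Sfp 15 nM + cpd, 15 min RT; start w/ rhodamine-CoA 5 uM, BHQ-2-YbbR 12.5 uM (final); 50 mM Hepes pH 7.6, 10 mM MgCl2, 0.01% NP-40, 0.01% BSA; read 525/598 nm at 0 and 30 min.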
VP16 counter – counter-screen for ROR gamma inhibitors: Gal4-VP16 reporter; Drosophila S2 Gal4-VP16 UAS-luciferase, luminescence, 20 h; Potency, µM (titrated, usually from 53.6 µM), for inactives: top-dose activity, negative = inhibition, usual class: inhibitors; hit rate 3.5% among 310,000;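 also: Gal4-VP16 expression switched on by copper sulfate through the metallothionein promoter; nearly all actives have a fitted effect of over 50% in size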
RORgamma inh – blocks mouse ROR gamma transcriptional activity | P51450 | Potency, µM (series often up to 53.6 µM), for inactives: at the highest dose activity change, negative = inhibition, usual class: inhibitors | Drosophila S2 Gal4-RORgamma UAS-luciferase reporter, 20 h | hit rate 5.4% among 310,000; also: nearly all actives have a fitted effect of over 60% in size
Target sequence (P51450 whole entry, looked up, the tested form may be a part): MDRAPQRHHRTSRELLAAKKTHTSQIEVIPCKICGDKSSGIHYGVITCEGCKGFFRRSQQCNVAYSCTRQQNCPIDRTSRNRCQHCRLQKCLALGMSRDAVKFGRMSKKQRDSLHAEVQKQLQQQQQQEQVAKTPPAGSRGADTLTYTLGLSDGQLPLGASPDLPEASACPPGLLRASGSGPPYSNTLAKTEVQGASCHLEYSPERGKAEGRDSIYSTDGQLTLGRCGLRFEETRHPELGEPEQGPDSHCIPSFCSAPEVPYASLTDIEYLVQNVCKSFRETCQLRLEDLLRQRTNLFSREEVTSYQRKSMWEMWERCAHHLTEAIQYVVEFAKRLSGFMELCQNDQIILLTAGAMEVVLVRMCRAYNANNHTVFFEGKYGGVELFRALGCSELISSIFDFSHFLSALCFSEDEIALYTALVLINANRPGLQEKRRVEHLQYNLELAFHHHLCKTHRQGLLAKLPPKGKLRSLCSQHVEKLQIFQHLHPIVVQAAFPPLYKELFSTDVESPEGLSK
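Stable Schneider cell line, Gal4 DNA-binding domain fused to ROR gamma, UAS-luciferase. Cmpd 1 hr RT → CuSO4 700 uM final → 20 hr RT → luciferase reagent 10 min → luminescence.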
* hit, by the source's call; ? = inconclusive; · = not tested or not shown. Unless noted, calls follow the shape of the dose curve; as a rule, active = well fitted curve in the direction sought with a large enough effect; inconclusive = small, poorly fitted or top-dose-only effect, or another doubt; inactive = no such curve, though single readings can be large; an effect the other way counts as inactive or inconclusive. Unless noted, % is scaled to controls: 0 for no effect and ±100 for the full control effect; potency is read from the fitted curve at half-maximal effect.

SMILES	ALDH1A1 block	PLK1 PBD block	Sfp inh	VP16 counter	RORgamma inh
Cc1[nH][nH]c(=O)c1C(c1c(C)[nH][nH]c1=O)c1cn(Cc2ccc(F)cc2)c2ccccc12	1.41µM*	?	-15.4%	-19.2%	?
CCOC(=O)C1CCCN(C(=O)CSc2ccccc2)C1 (stereo not drawn)	?	-25.2%	4.3%	3.1%	5.9%
CC(C)CSC1=NSC2=NC(=O)/C(=C\c3coc4ccccc4c3=O)C(=N)N12	?	16.8µM*	-20.2%	1.7%	15.9%
COc1cc2ccccc2cc1C(=O)N/N=C/c1cccs1	·	-4.6%	·	·	·
COc1ccc(NC(=O)CN(C)Cc2c(F)cccc2Cl)cc1S(=O)(=O)N1CCCCC1	28.2µM*	-6.2%	0.4%	6.7%	29.8%
COc1ccc(C2=C(SC)CC2=NC(C)(C)C)cc1	17.8µM*	?	-7.8%	?	20.9%
CCN1CCN(C(=O)c2ccccc2NC(=O)c2ccc(Cl)cc2)CC1	·	-1.1%	13.7%	3.9%	-2.0%
O=C(NCCOc1nc(N2CCCCC2)nc(N2CCOCC2)n1)Nc1ccccc1	8.91µM*	2.6%	-6.0%	-17.3%	-2.2%
CC[C@@H]1CC2=C(C(=O)OC(C)(C)O2)[C@H](c2ccc(Cl)cc2)O1	·	2.6%	·	·	·
Cc1ccc(C)c(N=Nc2nc3ccccc3n2C)c1	8.7%	-8.6%	-13.6%	8.91µM*	3.16µM*
O=C(NC(=S)N1CCCc2ccccc21)c1ccc(Cl)cc1	-173.7%	26.7µM*	22.4µM*	-16.9%	-32.7%
CCCCNc1nc(C)nc2c1nc(-c1ccccc1)n2C(C)CCCN(CC)CC (stereo not drawn)	?	·	-3.5%	-12.9%	-27.5%
CCSc1nnc(Cn2c(=O)sc3ccccc32)n1C	2.4%	?	12.0%	-12.4%	23.5%
Cc1cccc(N2C(=O)CC(N3CCN(C(=O)c4ccccc4)CC3)C2=O)c1 (stereo not drawn)	25.1µM*	-0.4%	8.0%	-14.0%	-0.1%
CN(C)C(=O)c1ccc(-c2nc(Nc3ccccc3)c3ccccc3n2)cc1	16.2%	·	-6.5%	-5.8%	32.7%
Cc1cccc2nc(=S)n(C(=O)c3ccco3)n12	4.74µM*	-18.9%	15.8µM*	0.5%	?
CCCCn1c(SCC(=O)OCC)nc2c1c(=O)[nH]c(=O)n2C	12.6µM*	26.7µM*	-21.3%	-10.1%	-4.0%
CC(/C=N/NC(=O)c1cccs1)=C\c1ccco1	7.94µM*	-3.8%	-21.6%	?	-43.2%
c1cc2c(cc1C1CCCCC1)c1c3n2CCN=C3CCC1	-6.1%	?	79.4µM*	2.1%	23.8%
COc1ccc(C(=O)N/N=C/c2cccc3cccnc23)cc1	?	-2.4%	13.6%	2.24µM*	0.562µM*
Cc1sc2ncnc(SCC(=O)NC(=O)c3cccn3C)c2c1C	?	16.8µM*	-25.0%	-7.0%	4.47µM*
CCOC(=O)c1cccnc1SC(CC)C(=O)N1CCOCC1 (stereo not drawn)	5.0%	-14.5%	11.3%	-1.5%	-12.5%
OCCNc1ncnc2c1ncn2[C@H]1CN(Cc2ccco2)C[C@@H](CO)O1	·	-6.7%	·	·	·
Cc1ccc(CNC(=S)Nc2ccc(C)c([N+](=O)[O-])c2)cc1	4.0%	-14.8%	4.8%	3.55µM*	6.31µM*
COCCNC(=O)C1(C)CCCN(CCOc2ccc(Cl)cc2)C1 (stereo not drawn)	·	-9.3%	·	·	·
SMILES	ALDH1A1 block	PLK1 PBD block	Sfp inh	VP16 counter	RORgamma inh
COc1ccc(OCC(=O)Nc2ccc(C(=O)Nc3ccccc3C(=O)O)cc2)cc1	·	-24.5%	23.5%	-12.0%	-35.0%
Cc1nc(CSc2nc3[nH]ncc3c(=O)n2-c2ccccc2)cs1	12.6µM*	0.5%	5.5%	0.2%	18.8%
O=C(NCc1cccnc1)C(=O)NCC1OCCCN1S(=O)(=O)c1cc(F)ccc1F (stereo not drawn)	·	3.8%	·	·	·
CN1CCN(S(=O)(=O)c2ccc(NC(=S)NC(=O)c3ccccc3)cc2)CC1	25.1µM*	26.7µM*	?	12.3%	?
Cc1ccc(Nc2nnc(SC/C(O)=C(\C#N)c3nc4ccccc4[nH]3)s2)c(C)c1	?	?	8.7%	?	?
CC1CCc2c(sc(NC(=S)NC(=O)c3ccccc3)c2C#N)C1 (stereo not drawn)	·	23.8µM*	?	-7.4%	-44.6%
C/C(=N\NC(=O)C1COc2ccccc2O1)c1ccccn1 (stereo not drawn)	?	-9.2%	21.7%	2.82µM*	1.78µM*
CCOc1ccc(NC(c2ccccn2)c2oc(CO)cc(=O)c2O)cc1 (stereo not drawn)	?	?	3.16µM*	-3.7%	-39.8%
